Screen size: about 340,000 compounds; about 2,100 (0.62%) were called active. The list is a sample of the results. Measured potencies and affinities stand elsewhere. A number with no mark means an inactive call.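 Rule for the calls: active = first-screen hits whose inhibition reached a set limit at any dose in the follow-up dose series; inconclusive = inhibition above the set first-screen limit but never retested; inactive = the rest.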

This experiment deals with Rac GTPase-activating protein 1 (Homo sapiens) (UniProt Q9H0H5). As to the kind of experiment: blockers of MgcRacGAP-driven Rac1 GTP hydrolysis – biochemical, ADP Hunter fluorescence, primary and confirmatory, confirmation (AID 624330).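 Note: fluorescence reports GDP produced by GAP-driven GTP hydrolysis.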 To be noted: MgcRacGAP-stimulated Rac1 GTP hydrolysis, at 30 µM, active compounds read high, GST-tagged Rac1 F28L mutant substrate.
Rac GTPase-activating protein 1 (Homo sapiens), sequence (Q9H0H5 whole entry, looked up): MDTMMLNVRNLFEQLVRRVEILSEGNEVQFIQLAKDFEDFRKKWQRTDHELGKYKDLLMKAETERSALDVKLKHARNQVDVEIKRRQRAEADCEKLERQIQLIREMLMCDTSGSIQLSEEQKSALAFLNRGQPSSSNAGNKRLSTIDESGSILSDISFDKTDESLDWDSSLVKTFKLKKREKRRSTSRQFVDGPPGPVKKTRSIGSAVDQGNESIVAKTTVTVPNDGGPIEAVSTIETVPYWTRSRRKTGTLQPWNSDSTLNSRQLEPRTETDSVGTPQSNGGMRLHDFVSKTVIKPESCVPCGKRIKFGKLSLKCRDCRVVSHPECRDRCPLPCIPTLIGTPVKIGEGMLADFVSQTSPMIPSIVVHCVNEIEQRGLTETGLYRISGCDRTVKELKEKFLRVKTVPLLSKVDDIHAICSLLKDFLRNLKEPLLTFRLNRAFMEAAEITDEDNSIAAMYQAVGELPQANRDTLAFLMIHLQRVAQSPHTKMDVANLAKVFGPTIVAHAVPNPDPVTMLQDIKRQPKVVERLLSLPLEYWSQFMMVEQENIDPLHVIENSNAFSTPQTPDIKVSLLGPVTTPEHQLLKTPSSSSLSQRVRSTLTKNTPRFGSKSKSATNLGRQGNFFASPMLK
For `CC[C@@]1(C(=O)OC)N[C@H](CN(C)C(=O)COC)[C@@H]2C(=O)N(C)C(=O)[C@@H]21`, the inhibition (as a rule, the change of the read-out against control, counted positive when it falls) was 6.93%.
To `CC1CC(C)CN(CCCCOc2ccc([N+](=O)[O-])cc2)C1` (configuration not stated) belongs 19.1%; to `CCOC(=O)C1=C(C)NC(=O)NC1/C=C\c1ccccc1` (configuration not stated), 15.6%.
The same measure for `CCOc1ccc(CCNC(=O)C2=C(C)C(=O)OC23CCC(C)CC3)cc1` (configuration not stated): 8.86%; for `CN1CCN(c2ccc(NC(=S)NC(=O)c3cccc4c(Cl)cccc34)cc2)CC1`: 9.96%; for `CCCCNS(=O)(=O)c1cc2c3c(c1)CCN3C(=O)CC2`: 10.4%.
The same measure for `COc1ccc(S(=O)(=O)NCc2cn3c(C)csc3n2)cc1F`: 7.58%; for `CN(Cc1nc2ccccc2c(=O)[nH]1)C(=O)COc1ccccc1Cc1ccccc1`: 4.16%.
As to `CNc1ccc(/C=C2\COc3ccccc3C2=O)cc1[N+](=O)[O-]`, the inhibition is 9.69%.
The same measure for `O=C1C(=Cc2ccccc2[N+](=O)[O-])Cc2ccccc21`: 5.54%; for `Cc1cc2oc(=O)c(CC(=O)NCCCO)c(C)c2c2occ(C(C)(C)C)c12`: 4.92%; for `CCOc1cc(/C=N/NC(=O)c2cccnc2)ccc1OCC(N)=O`: 3.29%.
The same measure for `O=C(OCc1nnc(-c2ccccc2)o1)c1cn(-c2ccccc2)nc1-c1ccccc1`: 4.52%; for `OC1CCN(Cc2cccc3ccccc23)CC1`: 14.2%; for `O=C1CC(c2cccs2)c2ccc3ccccc3c2N1` (configuration not stated): 6.36%.
To `COc1ccc(-c2nnn(CC(=O)NCCc3c[nH]c4ccccc34)n2)cc1OC` belongs 7.85%; to `COc1cc(/C=C2/C(=O)NN(c3ccc(F)cc3)C2=O)cc(Cl)c1O`, 20.4%.
Consider `COc1cc(/C=C2/C(=O)NN(c3ccccc3)C2=O)cc(Br)c1O`, for which the inhibition is 23.7%.
`COc1cccc(C2=CC(=O)C[C@H](c3ccc4c(c3)OCO4)C2)c1OC`: the inhibition was 6.37%.
The same measure for `O=c1c2cc([N+](=O)[O-])ccc2sn1-c1ccccc1`: 17.4%; for `O=c1c2ccccc2ncn1-c1cccc(Cl)c1`: 5.62%.
To `CC1=CC(C)(C)N(C)C(=O)N1c1ccc(Cl)cc1` belongs 6.14%.
To `Cc1cc(=O)cc(C)n1-c1ccc(Cl)cc1` belongs 5%.
Regarding `O=c1c2ccccc2sn1-c1ccc(S(=O)(=O)N2CCCCC2)cc1`, the inhibition is 10.2%.
To `Cc1nn(-c2ccc(Cl)cc2Cl)c(=O)c2ccccc12` belongs -1.03%; to `O=c1c2ccccc2cnn1-c1ccc(Cl)cc1`, 1.97%; to `O=c1c2ccccc2sc2ccc(Cl)cc12`, 5.89%.
To `O=c1c2cnn(-c3ccccc3)c2ncn1Cc1ccccc1F` belongs 7.32%; to `CC(=O)c1ccc(-c2nnc(CCC(=O)N3CCCC(C(=O)CC(C)C)C3)o2)s1` (configuration not stated), 9.2%.
The same measure for `CCn1c(SCC(=O)NCCOC)nc2sc3c(c2c1=O)CCCC3`: 6.34%.
`CC1CCCCC1NC(=O)CCn1c(=O)sc2ccccc21` (configuration not stated): the inhibition is 12.2%.
The same measure for `CN(CC(=O)Nc1ccc(N2CCOCC2)cc1)CC(=O)Nc1ccccc1C#N`: 6.72%; for `O=c1oc2cc(Br)ccc2n1Cc1ccccc1`: 13.7%.
The same measure for `CCc1nnc(NC(=O)c2cccc(S(=O)(=O)N3CCCCC3)c2)s1`: 10.2%; for `COC(=O)Cc1c(O)ccn(CCc2ccc(OC)c(OC)c2)c1=O`: 5.94%; for `Cc1ccc(S(=O)(=O)N2C[C@@H](C)[C@]3(C2)[C@H](O)[C@H](OC(=O)NC2CCCC2)C[C@H]2C(=O)N(c4ccccc4)C(=O)[C@H]23)cc1`: 15.8%.
In the case of `CSc1nc2c(C)c(C)c(C)c(C)c2[nH]1`, the inhibition is 2.42%.
As for `CCOC(=O)N1CCN(C(=O)CC(C(=O)N2CCc3ccccc32)n2ccnc2)CC1` (configuration not stated), the inhibition was 4.9%.
To `O=C(COc1ccc2c3c(c(=O)oc2c1)CCCC3)NCCN1CCOCC1` belongs 1.04%; to `COC(=O)C1=C(O)/C(=C\c2sccc2C)N=C1C`, 10.9%; to `CCOC(=O)C1=C(O)/C(=C/c2cc(OC)c(OC)c(OC)c2)N=C1C`, 2.56%.
The same measure for `CCOC(=O)C1=C(O)/C(=C\c2cccc(OC)c2)N=C1C`: 7.59%; for `CCOC(=O)C1=C(O)/C(=C\c2ccc(OC)c(OC)c2)N=C1C`: -1.28%.
Turning to `COC(=O)C1=C(O)/C(=C/c2ccc(OCC(=O)Nc3ccc(OC)cc3)cc2)N=C1C`, the inhibition was 6.48%.
The same measure for `COC(=O)C1=C(O)/C(=C/c2cccc(OC)c2O)N=C1C`: 28.1%; for `CN1CCN(NC(=O)c2cc([N+](=O)[O-])cc([N+](=O)[O-])c2)CC1`: -0.16%; for `CCC(C)NC(=O)CN(c1cc(C)cc(C)c1)S(=O)(=O)c1c(C)[nH]c(=O)[nH]c1=O` (configuration not stated): 9.01%.
The same measure for `CCCC(=O)Nc1ccc2c(c1)nc(CCNC(=O)c1ccccc1)n2C`: 1.08%; for `Cc1nonc1CN(C)C(=O)c1cc(COc2ccc(F)cc2Cl)on1`: 1.26%; for `Cn1c(=O)c2c(nc(N3CCNCC3)n2Cc2cccc3ccccc23)n(C)c1=O`: 6.58%.
For `Cc1cccc(C(=O)NCC(=O)NNC(=O)c2ccccc2O)c1`, the inhibition is 2.8%.
Take `Cc1ccc(NC(=O)c2cc(N3C(=O)CCC3=O)ccc2N2CCCCC2)cc1`: the inhibition is 5.7%.
The same measure for `Oc1[nH]c2ccccc2c1C=Nc1ccccc1`: 11.5%; for `COc1ccc(N=Cc2c(O)[nH]c3ccccc23)cc1`: 9.26%; for `CCN(CC)c1ccc(N=Cc2ccc([N+](=O)[O-])o2)cc1`: 25.9%.
To `CCN(CC)c1ccc(N=Cc2ccc(N(CC)CC)cc2O)cc1` belongs 6.98%; to `CC1(C)CC(=O)C=C(NCCN2CCN(C(=S)NC3CCCCC3)CC2)C1`, -3.74%; to `CN(Cc1ccccc1)S(=O)(=O)c1ccc(Cl)nc1`, 11.5%.
Turning to `CCOC(=O)c1ccccc1NC(=O)COC(=O)CCNS(=O)(=O)c1cccs1`, the inhibition was 3.03%.
To `COc1ccc(NC(=O)NNC(=O)C(C)Oc2ccc3ccccc3c2)cc1` (configuration not stated) belongs 3.58%.
Take `S=C(NCCc1ccccc1)Nc1ccc(Nc2ccccc2)cc1`: the inhibition was 26.5%.
The same measure for `O=C(Nc1ccc(Nc2ccccc2)cc1)C(Cl)(Cl)Cl`: 12.3%.
To `O=C(Nc1ccc(Nc2ccccc2)cc1)c1c(F)c(F)c(F)c(F)c1F` belongs -3.02%; to `Cc1ccc(Nc2ccccc2)cc1`, 6.69%; to `Cc1ccc(C)c(OCCC(=O)OCC(=O)Nc2cc(S(=O)(=O)N3CCCCC3)ccc2C)c1`, 0.95%.
To `CC1CCN(C(=O)c2ccc(NS(=O)(=O)c3ccc4[nH]c(=O)[nH]c4c3)cc2)CC1` belongs 8.71%.
Take `CN(CC(=O)O/N=C(\N)c1ccc([N+](=O)[O-])cc1)S(=O)(=O)c1ccccc1`: the inhibition is -3.85%.
To `O=C(/C=C/C(Cl)(Cl)Cl)Nc1ccc(Cl)cc1` belongs 9.68%; to `CC1=NN(c2ccccc2)C(=O)C1C(=O)c1ccccc1` (configuration not stated), 12.2%.
To `CC1=NN(c2ccccc2)C(=O)C1C=Nc1ccccc1O` (configuration not stated) belongs 14.8%; to `O=C(NC1(C(F)(F)F)C(=O)Nc2c1c(=O)[nH]c(=O)n2Cc1ccccc1)c1ccco1` (configuration not stated), 6.82%; to `OCCN1CCN(CCOc2ccccc2-c2ccccc2)CC1`, -0.13%.
Consider `c1ccc(-c2ccccc2OCCCN2CCOCC2)cc1`, for which the inhibition was 27.2%.
To `c1ccc(-c2ccccc2OCCOCCN2CCCCC2)cc1` belongs 17.9%; to `CCN1CCN(CCOc2ccccc2-c2ccccc2)CC1`, 7.05%; to `OCCCN1CCN(CCCOc2ccccc2-c2ccccc2)CC1`, 5.09%.
For `c1ccc(-c2ccccc2OCCOCCN2CCNCC2)cc1`, the inhibition is 31.8%.
The same measure for `CCOc1ccccc1OCCOCCN1CC(C)OC(C)C1` (configuration not stated): 17.3%; for `CC1CN(CCOc2ccccc2-c2ccccc2)CC(C)O1` (configuration not stated): 18%.
To `Cc1ccc(C(=O)COC(=O)c2cnccn2)cc1` belongs -2.3%.
To `O=C(C1CCCN(S(=O)(=O)c2ccc(Cl)cc2)C1)N(Cc1cccs1)C1CC1` (configuration not stated) belongs 6.33%.
Regarding `CCn1c(SCC(=O)Nc2cc(C)on2)nnc1-c1ccc(OC)cc1`, the inhibition is -3.69%.
The same measure for `OC(CNCc1cccs1)c1ccccc1` (configuration not stated): 8.64%; for `COc1cccc(CN2CCN(S(=O)(=O)c3ccc(Cl)s3)CC2)c1`: -1.96%; for `CCOc1ccc(/C=N/n2cc(-c3ccccc3)[nH]c2=S)cc1`: 7.02%.
The same measure for `CCOC(=O)C1(C(=O)OCC)NC(=O)CC1CC(C)C` (configuration not stated): 0.34%.
The same measure for `COc1ccc(NC(=S)NCCc2ccc(F)cc2)c(OC)c1`: 5.59%; for `Fc1ccccc1OCCCCN1CCCCC1`: 24.8%.
In the case of `C/C=C/c1ccc(OCCCCN2CCC(C)CC2)c(OC)c1`, the inhibition is 17.4%.
The same measure for `Cc1ccccc1OCCCCCn1ccnc1`: 2.87%.
To `Clc1ccccc1OCCCCn1ccnc1` belongs -1.42%; to `CC1CN(CN2C(=O)c3ccccc3C2=O)CC(C)O1` (configuration not stated), -0.88%; to `C/C=C/c1ccc(OCCCCOc2ccc(OC)cc2)c(OC)c1`, 8.38%.
The same measure for `CC1CN(C(=O)CCCN2C(=O)c3ccccc3C2=O)CC(C)O1` (configuration not stated): -0.39%.
Turning to `Fc1ccccc1OCCCCCN1CCCC1`, the inhibition was 10.2%.
To `CCn1c2ccccc2c2cc(NC(=O)COC(=O)c3cc(S(N)(=O)=O)c(Cl)cc3Cl)ccc21` belongs 11.3%; to `O=C(Nc1nnc(C2CC2)s1)C1Cc2ccccc2CN1C(=O)c1ccco1` (configuration not stated), 6.66%.

Values taken from PubChem BioAssay AID624330 (Southern Research Specialized Biocontainment Screening …, 2012).
